Bioassay records: PubChem BioAssay, National Center for Advancing Translational Sciences (NCATS)
ELG1 genotox – qHTS screen for small molecules that induce genotoxicity in human embryonic kidney (HEK293T) cells expressing luciferase-tagged ELG1. HEK293T ELG1-luciferase reporter, luminescence, 16 h. AID 504466, 2011. Potency, µM (titrated, usually from 46 µM), usual class: activators. actives 1.3% (n = 330,000); also: nearly all actives have a fitted effect of over 60% in size
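DMSO vehicle served as control against compound-treated ELG1-luciferase HEK293T cells; exposure lasted 16 hr at 37 °C and 5% CO2, followed by ONE-Glo luminescence detection after 30 min.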
SMN2 splice up – qHTS Assay for Enhancers of SMN2 Splice Variant Expression; HEK293 SMN2-luciferase splicing reporter, luminescence, 30-36 h; Potency, µM (highest dose often 46.1 µM), most hits filed as activators; actives 2.8% (n = 210,000); AID 1458, 2008; also: nearly all actives have a fitted effect of over 55% in size
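qHTS luciferase splicing reporter: luminescence rises when SMN2 exon 7 is included in transfected HEK293 cells. Compound exposure lasted 30-36 h at 37C, with 4.5 mM final sodium butyrate as control, followed by a ONE-Glo read.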
FLuc modulator – qHTS profiling assay for firefly luciferase inhibitor/activator using purifed enzyme and Km concentrations of substrates (counterscreen for miR-21 project) | actives 6.9% (n = 360,000) | AID 588342, 2011 | Potency, µM (highest dose often 57.5 µM), usual class: inhibitors | purified FLuc, Km substrates, luminescence inhibition | Luciferin 4-monooxygenase (Photinus pyralis), P08659; also: nearly all actives have a fitted effect of over 55% in size
Target sequence (P08659 whole entry, looked up): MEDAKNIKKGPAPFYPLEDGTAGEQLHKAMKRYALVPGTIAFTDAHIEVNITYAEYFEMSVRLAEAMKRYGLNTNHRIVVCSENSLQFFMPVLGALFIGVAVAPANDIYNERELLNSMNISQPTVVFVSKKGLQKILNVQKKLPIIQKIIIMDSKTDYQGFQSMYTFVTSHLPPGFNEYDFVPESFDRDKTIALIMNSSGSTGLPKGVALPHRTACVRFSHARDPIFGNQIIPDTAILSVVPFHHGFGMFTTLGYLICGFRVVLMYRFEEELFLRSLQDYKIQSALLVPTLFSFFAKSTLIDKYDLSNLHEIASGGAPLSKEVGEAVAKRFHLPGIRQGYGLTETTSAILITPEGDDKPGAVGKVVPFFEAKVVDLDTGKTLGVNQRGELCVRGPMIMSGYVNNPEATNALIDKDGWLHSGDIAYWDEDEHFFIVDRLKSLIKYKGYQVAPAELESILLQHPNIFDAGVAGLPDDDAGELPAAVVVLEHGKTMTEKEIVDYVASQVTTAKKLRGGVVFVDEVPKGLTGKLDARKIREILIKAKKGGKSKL
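Purified P. pyralis luciferase, 10 nM final, with Km-level 10 uM D-luciferin and 10 uM ATP in 50 mM Tris acetate pH 7.5, 10 mM Mg acetate, 0.01% Tween-20, 0.05% BSA; 6-point qHTS titration about 60 µM downward; luminescence read.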
Rab9 prom act – qHTS Assay for Rab9 Promoter Activators; Huh7 Rab9 promoter-luciferase reporter, luminescence, 24 h; actives 2.8% (n = 320,000); Potency, µM (doses to about 9.22 µM), most hits filed as activators; also: nearly all actives have a fitted effect of over 60% in size
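Huh7 reporter line, Rab9 promoter upstream of luciferase. Compound exposure 24 h at 37 °C in reduced-serum medium with 10% FBS. Read-out: luminescence.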
ELG1 DNA repair – qHTS screen for small molecules that inhibit ELG1-dependent DNA repair in human embryonic kidney (HEK293T) cells expressing luciferase-tagged ELG1; actives 2.3% (n = 330,000); Potency, µM (top dose mostly 46.1 µM), hits mostly inhibitors; HEK293T ELG1-luciferase reporter, luminescence, 16 h; DNA damage induced by 5-fluorouridine; also: nearly all actives have a fitted effect of over 55% in size
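Step one: seed 2,000 cells per well. Step two: pin-transfer compound or DMSO alongside 5-fluorouridine. Step three: incubate 16 hr, 37 °C, 5% CO2. Step four: add ONE-Glo, wait 30 min, read luminescence.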
NPC1 prom act – qHTS Assay for NPC1 Promoter Activators; Huh7 NPC1 promoter luciferase reporter, 24 h; AID 485313, 2010; Potency, µM (doses to about 9.22 µM), most hits filed as activators; actives 2.4% (n = 320,000); also: nearly all actives have a fitted effect of over 60% in size
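In 1536-well qHTS, Huh7 cells harboring an NPC1 promoter–luciferase construct received compound for 24 h; activation was quantified by luminescence following luciferase reagent addition.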
ELG1 FLuc counter – qHTS screen for small molecules that inhibit ELG1-dependent DNA repair: Hit Confirmation in Cell-Based Luciferin Assay; shares compounds with ELG1 DNA repair; cell-free firefly luciferase luminescence counter-screen, ViewLux; Potency, µM (highest dose often 46.1 µM), actives largely listed as inhibitors; actives 3% (n = 350)
ELG1-Luc inh – HTS assay for small molecules that inhibit ELG1-dependent DNA repair in human embryonic kidney (HEK293T) cells expressing luciferase-tagged ELG1: Hit Confirmation. shares compounds with ELG1 DNA repair. HEK293T ELG1-luciferase levels, luminescence; cells co-treated with 5-fluorouridine. Potency, µM (highest dose often 46.1 µM), usual class: inhibitors. actives 68% (n = 670); also: nearly all actives have a fitted effect of over 55% in size
ELG1 MMS Luc – confirmation of human ELG1 repair inhibitors, MMS stimulated | shares compounds with ELG1 DNA repair | HEK293T luciferase-tagged ELG1 level, MMS stimulated | Potency, µM (top dose mostly 46.1 µM), actives largely listed as inhibitors | actives 53% (n = 670) | AID 624249; also: nearly all actives have a fitted effect of over 60% in size
ELG1 5FU viab – qHTS screen for small molecules that inhibit ELG1-dependent DNA repair: Hit Confirmation with 5FU Viability; shares compounds with ELG1 DNA repair; cell viability with 5-FU, ELG1-dependent repair; Potency, µM (doses to about 46.1 µM), hits mostly cytotoxic; 670 tested, under 10 active; AID 624250, 2012;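 also: ELG1-luc HEK293T cells cotreated with 5-fluorouridine at 10 µM final; viability measured 16 h after compound addition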
ELG1 MMS cell – qHTS screen for small molecules that inhibit ELG1-dependent DNA repair: Hit Confirmation with MMS Viability. shares compounds with ELG1 DNA repair. Cell viability with MMS, ELG1-dependent DNA repair. Potency, µM (highest dose often 46.1 µM), actives largely listed as cytotoxic. actives 33% (n = 670). AID 624251, 2012;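 also: ELG1-luc HEK293T cells co-treated with 10 µM MMS; viability read 16 h after compound addition; nearly all actives have a fitted effect of over 60% in size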
ELG1 unstim viab – qHTS screen for small molecules that inhibit ELG1-dependent DNA repair: Hit Confirmation with Unstimulated Viability Assay; shares compounds with ELG1 DNA repair; cell viability counter-screen, unstimulated, luminescence; actives 8% (n = 900); Potency, µM (highest dose often 45.9 µM), usual class: cytotoxic;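 also: compound exposure lasted 16 hours before reading; nearly all actives have a fitted effect of over 55% in size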
FLuc enzyme – qHTS screen for small molecules that inhibit ELG1-dependent DNA repair: Hit Confirmation in Biochemical Luciferin Assay | Potency, µM (doses to about 57.5 µM), hits mostly inhibitors | actives 10% (n = 350) | AID 624253, 2012 | shares compounds with ELG1 DNA repair | purified firefly luciferase, luminescence counter-screen
Of the large screens only hits and unclear results are named; the others gave an inactive call (follow-up assays come after a bar, where shown). Compounds with a hit are over-represented: about 9.4% of the library has one in this group of screens. Calls follow the shape of the dose curve; as a rule, active = well fitted curve in the direction sought with a large enough effect; inconclusive = small, poorly fitted or top-dose-only effect, or another doubt; inactive = no such curve, though single readings can be large; an effect the other way counts as inactive or inconclusive.

COc1ccc(OC)c(CNC(=O)c2nn(C)c3c2CS(=O)(=O)c2ccccc2-3)c1	ELG1 DNA repair 3.3µM (no result: SMN2 splice up) | ELG1-Luc inh 11µM | ELG1 MMS Luc inactive | ELG1 5FU viab inactive | ELG1 MMS cell inactive | ELG1 unstim viab inconclusive
CCOc1ccccc1NC(=O)c1c(NCc2ccc(OC)c(OC)c2OC)sc2c1CCC(C)C2 (centres undefined)	none (no result: ELG1 genotox, SMN2 splice up, Rab9 prom act, ELG1 DNA repair, NPC1 prom act)
CCCCc1ccc(Nc2ncnc3c2cnn3-c2ccc(C)cc2)cc1	none (no result: ELG1 genotox, SMN2 splice up, Rab9 prom act, ELG1 DNA repair, NPC1 prom act)
Cc1ccc(S(=O)(=O)N2CCCCC2)cc1	none (no result: SMN2 splice up)
O=c1[nH]c(C2CC2)nc2sc3c(c12)CCCC3	none
CCN(CC)C(=O)c1sc2nc(N3CCOCC3)c3c(c2c1N)CCCC3	FLuc modulator inconclusive, ELG1 DNA repair 6.5µM | ELG1 FLuc counter inactive | ELG1-Luc inh 11µM | ELG1 MMS Luc inactive | ELG1 5FU viab inconclusive | ELG1 MMS cell inactive | ELG1 unstim viab inactive | FLuc enzyme inactive
Cc1cc(=O)oc2cc(OCC(=O)N3CCN(C(=O)C4COc5ccccc5O4)CC3)ccc12 (centres undefined)	ELG1 DNA repair 1.2µM (no result: SMN2 splice up) | ELG1-Luc inh 2.2µM | ELG1 MMS Luc inconclusive | ELG1 5FU viab inconclusive | ELG1 MMS cell inconclusive | ELG1 unstim viab inactive
COc1ccc(-c2cc(C)no2)cc1S(=O)(=O)N1CCN(c2cccc(C)c2)C(C)C1 (centres undefined)	ELG1 DNA repair 3.3µM (no result: SMN2 splice up) | ELG1-Luc inh 13µM | ELG1 MMS Luc 3.1µM | ELG1 5FU viab inactive | ELG1 MMS cell 4µM | ELG1 unstim viab inconclusive
CCCCCCC[C@@H](C/C=C/CCC(=O)N(C)C/C(=C/Cl)C/C(=C\C(=O)N1CC(OC)=CC1=O)OC)OC	ELG1 genotox 2.1µM, ELG1 DNA repair inconclusive (no result: SMN2 splice up, FLuc modulator, Rab9 prom act, NPC1 prom act) | ELG1 unstim viab inconclusive
O=C(COc1ccc(C(=O)NCC2CCCO2)cc1)Nc1cccc(C(F)(F)F)c1 (centres undefined)	ELG1 DNA repair 3.3µM (no result: SMN2 splice up) | ELG1-Luc inh inconclusive | ELG1 MMS Luc inconclusive | ELG1 5FU viab inactive | ELG1 MMS cell inconclusive | ELG1 unstim viab inactive
CC(=O)Nc1ccc(NC(=O)CCC(=O)c2ccc(C)cc2)cc1	none (no result: ELG1 genotox, SMN2 splice up, Rab9 prom act, ELG1 DNA repair, NPC1 prom act)
O=C(NOCc1ccccc1)c1ccccc1	ELG1 genotox 6.5µM, FLuc modulator 6µM, Rab9 prom act 1.8µM, ELG1 DNA repair inconclusive, NPC1 prom act 3.2µM (no result: SMN2 splice up) | ELG1 unstim viab inactive
O=C(COc1ccc2ccc(=O)oc2c1)N1CCN(C(=O)C2COc3ccccc3O2)CC1 (centres undefined)	ELG1 DNA repair 1.5µM (no result: SMN2 splice up) | ELG1-Luc inh 2.8µM | ELG1 MMS Luc inactive | ELG1 5FU viab inconclusive | ELG1 MMS cell inactive | ELG1 unstim viab inactive
CC(C)(C)C(=O)Nc1ccc(C(=O)NNC(=O)c2ccccc2)cc1	FLuc modulator inconclusive, ELG1 DNA repair inconclusive
O=C(Nc1cccc(/C=C/c2ccccn2)c1)c1ccc(-n2cncn2)cc1	ELG1 DNA repair 3.3µM (no result: SMN2 splice up, FLuc modulator, Rab9 prom act, NPC1 prom act) | ELG1-Luc inh 13µM | ELG1 MMS Luc inconclusive | ELG1 5FU viab inactive | ELG1 MMS cell inconclusive | ELG1 unstim viab inconclusive
Cc1cc(F)ccc1NC(=O)Cn1c(=O)ccc2cc(S(=O)(=O)N3CCC(C)CC3)ccc21	none (no result: ELG1 genotox, SMN2 splice up, Rab9 prom act, ELG1 DNA repair, NPC1 prom act)
CCNC(=O)/C(C#N)=C/c1c(N2CCN(c3ccccc3)CC2)nc2c(C)cccn2c1=O	ELG1 DNA repair inconclusive (no result: SMN2 splice up)
O=C(CCc1ccccc1)Nc1ccccc1	none (no result: SMN2 splice up)
COCC(C)n1c(C)cc(C(=O)COC(=O)c2cc(=O)[nH]c3ccccc23)c1C (centres undefined)	ELG1 genotox inconclusive, ELG1 DNA repair inconclusive (no result: SMN2 splice up, FLuc modulator, Rab9 prom act, NPC1 prom act) | ELG1 unstim viab inactive
O=C(Nc1ccc(N2CCN(Cc3ccccc3F)CC2)cc1)c1ccc([N+](=O)[O-])o1	ELG1 DNA repair 2.6µM (no result: SMN2 splice up) | ELG1-Luc inh 4µM | ELG1 MMS Luc 4.4µM | ELG1 5FU viab inactive | ELG1 MMS cell 6.3µM | ELG1 unstim viab inactive
COc1cccc(CNC(=O)CCc2c(C)c3cc4c(C)coc4c(C)c3oc2=O)c1	none (no result: ELG1 genotox, Rab9 prom act, ELG1 DNA repair, NPC1 prom act)
